Assay results from PubChem BioAssay (NCI).
Compounds without any hit were thinned out: in the full panel of roughly 83,000, 20% have a hit.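 In brief: 96-well plates, 48 h treatment, single concentration, percent growth endpoint.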 Active and inactive are the calls of the source. How the source made its calls: active means growth percent below 10; inactive means the rest.

Key:
Experiment in all cases: NCI-60 one-dose screen, 48 h (100 = growth as untreated, 0 = no growth, -100 = all killed)
Conditions in all cases: 10 µM
SK-MEL-2 melanoma = test system: SK-MEL-2 melanoma
SN12C renal = test system: SN12C renal
UO-31 renal = test system: UO-31 renal
TK-10 renal = test system: TK-10 renal
ACHN renal = test system: ACHN renal
CAKI-1 renal = test system: CAKI-1 renal
A498 renal = test system: A498 renal
MOLT-4 leukemia = test system: MOLT-4 leukemia
SR leukemia = test system: SR leukemia
RPMI-8226 leukemia = test system: RPMI-8226 leukemia
OVCAR-8 ovarian = test system: OVCAR-8 ovarian
OVCAR-5 ovarian = test system: OVCAR-5 ovarian
OVCAR-4 ovarian = test system: OVCAR-4 ovarian
SK-OV-3 ovarian = test system: SK-OV-3 ovarian
IGROV1 ovarian = test system: IGROV1 ovarian
OVCAR-3 ovarian = test system: OVCAR-3 ovarian
HS 578T breast = test system: HS 578T breast
NCI/ADR-RES ovarian = test system: NCI/ADR-RES ovarian
CCRF-CEM leukemia = test system: CCRF-CEM leukemia
EKVX NSCLC = test system: EKVX NSCLC

Measured: growth

COc1cc(C2C(C#N)=C(c3c[nH]c4ccccc34)Nc3nc(N)[nH]c(=O)c32)cc(OC)c1OC (stereo unspecified)
inactive: SK-MEL-2 melanoma 93.8% | SN12C renal 90.9% | UO-31 renal 79.3% | TK-10 renal 123% | ACHN renal 95% | CAKI-1 renal 95.2% | A498 renal 89.9% | MOLT-4 leukemia 98.2% | SR leukemia 78.7% | RPMI-8226 leukemia 98.2% | OVCAR-8 ovarian 99.1% | OVCAR-5 ovarian 96.8% | OVCAR-4 ovarian 75.2% | SK-OV-3 ovarian 80.6% | IGROV1 ovarian 80.3% | OVCAR-3 ovarian 21% | HS 578T breast 96% | NCI/ADR-RES ovarian 100%

C/C=C\COc1cc(C)c(Cl)cc1Cl
inactive: SK-MEL-2 melanoma 120% | SN12C renal 94.7% | UO-31 renal 84.8% | TK-10 renal 125% | ACHN renal 128% | CAKI-1 renal 98.8% | A498 renal 101% | CCRF-CEM leukemia 95% | MOLT-4 leukemia 108% | SR leukemia 107% | RPMI-8226 leukemia 99.7% | OVCAR-5 ovarian 108% | OVCAR-4 ovarian 94.7% | SK-OV-3 ovarian 112% | IGROV1 ovarian 107% | OVCAR-3 ovarian 116% | HS 578T breast 121% | NCI/ADR-RES ovarian 115%

CCn1nc(-c2ccc(C(=O)OC)cc2)nc2c(=O)n(C)c(=O)nc1-2
inactive: SK-MEL-2 melanoma 96.6% | SN12C renal 76.6% | UO-31 renal 49.9% | TK-10 renal 85.7% | CAKI-1 renal 63.7% | A498 renal 108% | CCRF-CEM leukemia 83.9% | MOLT-4 leukemia 101% | RPMI-8226 leukemia 61.2% | OVCAR-5 ovarian 105% | OVCAR-4 ovarian 14.1% | IGROV1 ovarian 87.4% | OVCAR-3 ovarian 25.7% | HS 578T breast 35.6% | NCI/ADR-RES ovarian 70%
active: ACHN renal -53.4% | SR leukemia 7.67% | SK-OV-3 ovarian 9.16%

Cc1cc(Nc2cccc(F)c2)nc(NCc2ccccc2)n1
active: RPMI-8226 leukemia -3.16% | OVCAR-3 ovarian 0.169%
inactive: SK-MEL-2 melanoma 19.8% | SN12C renal 16.7% | UO-31 renal 20.7% | TK-10 renal 35.7% | ACHN renal 17.1% | CAKI-1 renal 24.1% | A498 renal 24.4% | MOLT-4 leukemia 22.5% | SR leukemia 23% | OVCAR-8 ovarian 19.2% | OVCAR-5 ovarian 60.9% | OVCAR-4 ovarian 15.9% | SK-OV-3 ovarian 80.6% | IGROV1 ovarian 27.1% | NCI/ADR-RES ovarian 11%

CCCCCCCCCCCCCCCCn1cc[n+](C)c1
active: SK-MEL-2 melanoma -64.5% | SN12C renal -94.6% | UO-31 renal -85.9% | TK-10 renal -80.4% | ACHN renal -0.6% | CAKI-1 renal -83.5% | A498 renal -65.3% | OVCAR-8 ovarian -53.7% | OVCAR-5 ovarian -67.5% | OVCAR-4 ovarian -54.8% | SK-OV-3 ovarian -33.8% | IGROV1 ovarian -67.1% | OVCAR-3 ovarian -24.8% | HS 578T breast -48.4%
inactive: MOLT-4 leukemia 17.2% | SR leukemia 15.2% | RPMI-8226 leukemia 15.8% | NCI/ADR-RES ovarian 37.1%

CCOC(=O)c1cc(-c2ccccc2)nc(N)n1
inactive: SK-MEL-2 melanoma 110% | SN12C renal 94.6% | UO-31 renal 79.1% | TK-10 renal 127% | ACHN renal 92.7% | CAKI-1 renal 94% | A498 renal 86.5% | MOLT-4 leukemia 108% | SR leukemia 106% | RPMI-8226 leukemia 99.6% | OVCAR-8 ovarian 103% | OVCAR-5 ovarian 98.2% | OVCAR-4 ovarian 107% | SK-OV-3 ovarian 103% | IGROV1 ovarian 103% | OVCAR-3 ovarian 109% | HS 578T breast 92.5% | NCI/ADR-RES ovarian 100%

c1ccc(OCCC[P+](c2ccccc2)(c2ccccc2)c2ccccc2)cc1
inactive: SN12C renal 10.4% | TK-10 renal 18.1% | ACHN renal 66% | CAKI-1 renal 76.6% | A498 renal 12.1% | OVCAR-5 ovarian 29% | SK-OV-3 ovarian 19.6% | IGROV1 ovarian 10.5% | HS 578T breast 43.3% | NCI/ADR-RES ovarian 93.3%
active: SK-MEL-2 melanoma -11.5% | MOLT-4 leukemia 0.0403% | SR leukemia -21.2% | RPMI-8226 leukemia -27.6% | OVCAR-8 ovarian 7.15% | OVCAR-4 ovarian 8.32% | OVCAR-3 ovarian 7.59%

O=C(c1ccc(Cl)cc1)c1no[n+]([O-])c1C(=O)c1ccc(Cl)cc1
inactive: SK-MEL-2 melanoma 92% | SN12C renal 86.4% | TK-10 renal 84.1% | ACHN renal 39.7% | A498 renal 106% | MOLT-4 leukemia 68.2% | RPMI-8226 leukemia 35.5% | OVCAR-8 ovarian 30.1% | OVCAR-5 ovarian 105% | OVCAR-4 ovarian 92.5% | SK-OV-3 ovarian 105% | OVCAR-3 ovarian 43.2% | HS 578T breast 109% | NCI/ADR-RES ovarian 82.7%
active: CAKI-1 renal -68.6% | CCRF-CEM leukemia -51.6% | SR leukemia -18.5% | IGROV1 ovarian -35.8%

COc1ccc(-c2cc(/C=C3\C(=O)Nc4cc(Cl)ccc43)[nH]n2)cc1
inactive: SN12C renal 41.7% | TK-10 renal 58.1% | ACHN renal 44.9% | CAKI-1 renal 29.6% | A498 renal 58.3% | CCRF-CEM leukemia 18.6% | MOLT-4 leukemia 21.7% | SR leukemia 19.3% | RPMI-8226 leukemia 19.7% | OVCAR-8 ovarian 48.1% | OVCAR-5 ovarian 69.4% | OVCAR-4 ovarian 64.1% | SK-OV-3 ovarian 28.8% | IGROV1 ovarian 42.6%
active: SK-MEL-2 melanoma -0.387% | OVCAR-3 ovarian -3% | HS 578T breast -4.18% | NCI/ADR-RES ovarian 9.42%

C[n+]1c(/C=C/c2c[nH]c3ccccc23)ccc2ccccc21
active: MOLT-4 leukemia 9.37%
inactive: SK-MEL-2 melanoma 83.9% | SN12C renal 64.4% | UO-31 renal 60.5% | TK-10 renal 89.6% | CAKI-1 renal 88.8% | A498 renal 54.5% | CCRF-CEM leukemia 43.4% | SR leukemia 18.2% | RPMI-8226 leukemia 40.7% | OVCAR-8 ovarian 39.7% | OVCAR-5 ovarian 75.6% | OVCAR-4 ovarian 54.8% | SK-OV-3 ovarian 64.6% | OVCAR-3 ovarian 68.1% | HS 578T breast 103% | NCI/ADR-RES ovarian 100%

O=C/C=C/c1ccc([N+](=O)[O-])cc1Cl
inactive: SK-MEL-2 melanoma 94.2% | SN12C renal 97.5% | UO-31 renal 74.5% | TK-10 renal 139% | CAKI-1 renal 107% | A498 renal 117% | CCRF-CEM leukemia 42.6% | MOLT-4 leukemia 86.6% | RPMI-8226 leukemia 82.1% | OVCAR-8 ovarian 91.2% | OVCAR-5 ovarian 115% | OVCAR-4 ovarian 114% | SK-OV-3 ovarian 104% | IGROV1 ovarian 82.5% | OVCAR-3 ovarian 108% | HS 578T breast 108% | NCI/ADR-RES ovarian 101%
active: SR leukemia 0.062%

CCOc1nc(-c2ccccc2)cc2c(O)c(C(=O)NCCCO)[nH]c(=O)c12
inactive: EKVX NSCLC 108% | SN12C renal 103% | UO-31 renal 79.6% | TK-10 renal 146% | ACHN renal 91.6% | CAKI-1 renal 87.8% | A498 renal 93.5% | CCRF-CEM leukemia 68% | MOLT-4 leukemia 97% | SR leukemia 141% | RPMI-8226 leukemia 51.2% | OVCAR-8 ovarian 108% | OVCAR-5 ovarian 92.4% | OVCAR-4 ovarian 103% | SK-OV-3 ovarian 84.6% | IGROV1 ovarian 57.6% | OVCAR-3 ovarian 93.1% | HS 578T breast 100% | NCI/ADR-RES ovarian 113%

O=NN(CCCl)C(=O)Nc1ccc(NC(=O)N(CCCl)N=O)cc1
active: SR leukemia 2.28%
inactive: SK-MEL-2 melanoma 129% | SN12C renal 90.7% | UO-31 renal 96.6% | TK-10 renal 114% | CAKI-1 renal 100% | A498 renal 67.1% | CCRF-CEM leukemia 102% | MOLT-4 leukemia 97.2% | RPMI-8226 leukemia 100% | OVCAR-8 ovarian 93% | OVCAR-5 ovarian 95.2% | OVCAR-4 ovarian 93.7% | SK-OV-3 ovarian 105% | IGROV1 ovarian 85.9% | OVCAR-3 ovarian 111% | HS 578T breast 104% | NCI/ADR-RES ovarian 98.7%

N=C(N)c1ccc(-c2ccc(-c3ccccc3)s2)cc1F
active: SK-MEL-2 melanoma -83.8% | SN12C renal -83.6% | UO-31 renal -91.2% | TK-10 renal -95% | CAKI-1 renal -81.3% | A498 renal -88.6% | CCRF-CEM leukemia -60.9% | MOLT-4 leukemia -75.5% | SR leukemia -11.6% | RPMI-8226 leukemia -60.2% | OVCAR-8 ovarian -32.9% | OVCAR-5 ovarian -96.8% | SK-OV-3 ovarian -92.4% | IGROV1 ovarian -51.2% | OVCAR-3 ovarian -94.6% | NCI/ADR-RES ovarian -50.8%

CCOc1ccc2c(c1)CC[C@@H]1[C@@H]2CC[C@]2(C)[C@@H](O)[C@@H](O)C[C@@H]12
inactive: SK-MEL-2 melanoma 115% | SN12C renal 93.7% | TK-10 renal 105% | ACHN renal 126% | CAKI-1 renal 89.8% | A498 renal 107% | CCRF-CEM leukemia 87.9% | MOLT-4 leukemia 95.2% | SR leukemia 88.5% | RPMI-8226 leukemia 92.9% | OVCAR-8 ovarian 95.1% | OVCAR-5 ovarian 95.7% | OVCAR-4 ovarian 90.2% | SK-OV-3 ovarian 113% | IGROV1 ovarian 106% | OVCAR-3 ovarian 118% | NCI/ADR-RES ovarian 107%

CC(C)c1ncc(CO)n1Cc1c(Cl)cccc1Cl
inactive: SK-MEL-2 melanoma 101% | SN12C renal 113% | TK-10 renal 95% | ACHN renal 99.9% | CAKI-1 renal 100% | A498 renal 77.8% | CCRF-CEM leukemia 103% | MOLT-4 leukemia 101% | SR leukemia 97.4% | RPMI-8226 leukemia 97.6% | OVCAR-8 ovarian 105% | OVCAR-5 ovarian 106% | OVCAR-4 ovarian 116% | SK-OV-3 ovarian 99.5% | IGROV1 ovarian 100% | OVCAR-3 ovarian 105% | HS 578T breast 104% | NCI/ADR-RES ovarian 110%

C[N+]1(CC2CO2)CCCCCC1 (stereo unspecified)
inactive: SK-MEL-2 melanoma 118% | SN12C renal 102% | UO-31 renal 93.4% | TK-10 renal 114% | CAKI-1 renal 100% | A498 renal 87.8% | CCRF-CEM leukemia 109% | MOLT-4 leukemia 112% | SR leukemia 106% | RPMI-8226 leukemia 103% | OVCAR-8 ovarian 106% | OVCAR-5 ovarian 95.9% | SK-OV-3 ovarian 113% | OVCAR-3 ovarian 104% | HS 578T breast 114% | NCI/ADR-RES ovarian 113%

CC(Oc1ccc(Cl)cc1)c1ccccc1 (stereo unspecified)
inactive: SK-MEL-2 melanoma 112% | SN12C renal 98.1% | UO-31 renal 77.6% | TK-10 renal 106% | CAKI-1 renal 96.5% | A498 renal 119% | CCRF-CEM leukemia 94.1% | MOLT-4 leukemia 87.3% | SR leukemia 99.1% | RPMI-8226 leukemia 101% | OVCAR-8 ovarian 110% | OVCAR-5 ovarian 103% | OVCAR-4 ovarian 103% | SK-OV-3 ovarian 103% | OVCAR-3 ovarian 107% | HS 578T breast 104% | NCI/ADR-RES ovarian 103%
